Source: PubChem (The Scripps Research Institute Molecular Screening Center)
Sampled rows, rich in hits. Any-hit rate of the full collection: about 3.5%.
TEAD-YAP block – TEAD-YAP interaction inhibition; 640,000 compounds, 1.4% hits; inhibition, % at 9.12 µM; HEK-TIYL cells, TEAD-Gal4/YAP UAS-luciferase luminescence; in the data active = inhibition above about 32%
FBW7 activator – human FBW7 E3 ligase activation, primary screen. AlphaScreen FBW7–phospho-cyclin E peptide binding, activator screen. normalized activity (activation), % at 26.1 µM. 650,000 compounds, 0.13% hits. AID 1259310; in the data active = normalized activity above about 1.9%;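 also: purified mutant Fbw7 with reduced substrate affinity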
Target sequence (Q969H0 whole entry, looked up): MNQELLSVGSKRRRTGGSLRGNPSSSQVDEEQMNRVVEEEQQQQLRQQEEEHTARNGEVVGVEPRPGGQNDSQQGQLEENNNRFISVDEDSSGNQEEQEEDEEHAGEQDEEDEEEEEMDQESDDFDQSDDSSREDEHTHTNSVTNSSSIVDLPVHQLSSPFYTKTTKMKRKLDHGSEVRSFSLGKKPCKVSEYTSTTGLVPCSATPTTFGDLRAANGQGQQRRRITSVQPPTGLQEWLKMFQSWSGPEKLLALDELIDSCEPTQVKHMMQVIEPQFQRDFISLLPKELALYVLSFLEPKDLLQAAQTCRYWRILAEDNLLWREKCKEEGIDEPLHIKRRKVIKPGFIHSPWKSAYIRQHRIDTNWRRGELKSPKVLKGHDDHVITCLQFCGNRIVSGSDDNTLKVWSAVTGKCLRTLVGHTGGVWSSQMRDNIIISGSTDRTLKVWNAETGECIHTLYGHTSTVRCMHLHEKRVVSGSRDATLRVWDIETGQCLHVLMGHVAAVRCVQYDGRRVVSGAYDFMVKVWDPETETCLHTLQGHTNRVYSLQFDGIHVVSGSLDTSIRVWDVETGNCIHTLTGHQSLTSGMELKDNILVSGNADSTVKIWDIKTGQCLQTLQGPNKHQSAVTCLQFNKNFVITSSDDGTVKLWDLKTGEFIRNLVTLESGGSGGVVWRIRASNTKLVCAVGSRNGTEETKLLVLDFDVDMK
GPR151 ag – activates the human receptor GPR151; PathHunter beta-arrestin GPR151 cells, luminescence; activation, % at 11.2 µM; 650,000 compounds, 1% hits; in the data active = activation above about 4.9%
MITF inh – blocks human microphthalmia-associated transcription factor; O75030; AlphaScreen MITF homodimerization, bead proximity signal; inhibition, % at 2.6 µM; 650,000 compounds, 0.91% hits; AID 1259374; in the data active = inhibition above about 50%
Large screens that a line does not name were inactive.

COc1ccc(-c2nc3ccc(C(=O)NC4CCCCCCC4)cc3nc2-c2ccc(OC)cc2)cc1	none
O=C(/C=C/c1ccco1)NC(=S)NCc1cccnc1	TEAD-YAP block 47
O=C(CSc1nc(-c2ccccc2)cc(C(F)(F)F)n1)N1CCOCC1	none
COc1ccc([N+](=O)[O-])cc1NC(=O)c1cc2c(s1)-c1ccccc1OC2	none
Cc1ncn(-c2ccc(Nc3nccc(-c4ccc(C#N)c(NC(C)C)c4)n3)cc2)n1	TEAD-YAP block 48
O=c1oc2ccccc2cc1-c1cn2c(n1)sc1ccccc12	TEAD-YAP block 80
Cc1ccc(C(=O)NCC(c2ccco2)N2CCN(c3ccccc3)CC2)cc1 (configuration not stated)	none
CC1(C)C(=O)Nc2ccccc2N1C(=O)CCl	TEAD-YAP block 48
COc1ccc(C(=O)N2CCCC(c3nnc(C)s3)C2)cc1 (configuration not stated)	none
O=C(c1cncc(O)c1)N1C2CCC1CC(c1ccc(F)cc1)C2 (configuration not stated)	none
CCN1CCN(C(c2ccc(N(C)C)cc2)c2nnnn2C2CCCC2)CC1 (configuration not stated)	none
Cc1ccc(C(=O)/C=C/Nc2ccc(Br)cc2F)o1	TEAD-YAP block 77
COc1cccc(CNC(=O)c2cnc3ccc(-c4cn[nH]c4)cn23)c1	TEAD-YAP block 88
NS(=O)(=O)c1cc(C(=O)NCCOc2ccc(Cl)cc2)c(Cl)cc1Cl	TEAD-YAP block 36.7
Cc1cc(C(=O)N/N=C/c2ccc(OC(F)F)cc2)c2ccccc2n1	TEAD-YAP block 55
CCOC(=O)C1CCN(S(=O)(=O)c2cc(Cl)c(C)cc2OC)CC1	none
COc1ccc(CCNc2nc(Nc3cnccn3)nc3c2ncn3C(C)C)cc1	TEAD-YAP block 36.2
COc1cc(C)ccc1OCc1cc(C(=O)N2CCCCCC2)no1	none
CCOc1ccc2nc(N3CCCN(CC(O)CO)CC3)nc(C)c2c1 (configuration not stated)	none
Cc1ccc(C)c(C(=O)COC(=O)c2cccc(NC(=O)Cc3ccccc3)c2)c1	TEAD-YAP block 42
COc1cc(Nc2nc(NCCN(C(C)C)C(C)C)c3ncn(-c4ccsc4)c3n2)cc(OC)c1OC	none
CN(C)CCN(C(=O)CCl)C1CCS(=O)(=O)C1 (configuration not stated)	none
CC(C)n1cnc2c(NCCc3ccc(O)cc3)nc(Nc3ccc4ncccc4c3)nc21	TEAD-YAP block 39
O=C(c1ccccc1)N1CCN(c2nc(-c3ccccc3)c3ccccc3n2)CC1	FBW7 activator 2.2
NC(=O)CSc1nnc(-c2ccncc2)n1-c1cccc(C(F)(F)F)c1	FBW7 activator 2.6
COCCNC(=O)c1csc2c1CCC(C)C2 (configuration not stated)	none
Cc1cccc(NC(=O)CSc2nc3c(c(=O)n2C)SCC3)c1C	TEAD-YAP block 37
Cc1ccc(NC(=O)Nc2nnc(COc3ccc(Br)cc3)s2)cc1	none
O=C(c1ccc(Cn2c(=S)[nH]c3ccc(Br)cc3c2=O)cc1)N1CCOCC1	none
C[C@@H](O)[C@@H]1NC(=O)[C@H]2CN(C(=O)c3ccc4ccccc4c3)CCN2C1=O	none
CC1=CC2=NC(=O)/C(=C\c3ccc(OCc4ccc5c(c4)OCO5)c(Cl)c3)C(=N)N2O1	TEAD-YAP block 59
COc1cc(C(=O)N2c3ccccc3-c3c(ssc3=S)C2(C)C)cc(OC)c1OC	TEAD-YAP block 60.7
CCOc1ccc(OC(=O)c2ccc(C(=O)Oc3ccc(OCC)cc3)nc2)cc1	none
COc1ccc(CCNC(=O)CCn2c(SCc3cccc([N+](=O)[O-])c3)nc3ccccc3c2=O)cc1OC	none
Cc1cc(I)cc2c1NC(c1ccc(F)cc1)C1CC=CC21 (configuration not stated)	none
O=C(CNc1n[nH]c(=O)[nH]c1=O)OCc1ccccc1	none
O=C(Nc1ccccc1F)c1cnc2ccccn2c1=O	TEAD-YAP block 54
COc1ccc(C(=O)Cn2c(=N)n(C)c3ccccc32)cc1	none
O=C(CCCc1ccccc1)c1ccc2c(c1)OCCO2	TEAD-YAP block 91
COc1ccc(/C=C2/NC(=S)NC2=O)cc1O	TEAD-YAP block 40
COc1ccc(N2CCN(Cc3ccc(OC)cc3OC)CC2)cc1	none
O=C(NCc1ccccc1)C(c1cccnc1)N(C(=O)c1ccccn1)c1cccnc1 (configuration not stated)	none
c1ccc(CCNc2ccc3ncc(-c4cccs4)n3n2)nc1	TEAD-YAP block 80
CC(C)(C)c1ccc(/C=N/NC(=O)C2COc3ccccc3O2)cc1 (configuration not stated)	TEAD-YAP block 35.2
CCOCCOC(=O)C1=C(C)NC2=C(C(=O)CC(c3ccc(Cl)cc3)C2)C1c1ccc(OC)cc1OC (configuration not stated)	none
COc1ccc(C2C(C(=O)OCC3CCCO3)=C(C)NC3=C2C(=O)CC(c2cccs2)C3)cc1OC (configuration not stated)	none
C/C(=N\NC(=O)c1cc(C)nc2ccccc12)c1ccco1	TEAD-YAP block 45
O=C(CSc1nc2ccccc2[nH]1)Nc1ccc(Cl)cc1	none
COc1ccc(-c2cc(C(F)(F)F)n3nc(C(=O)Nc4cc(Cl)ccc4Cl)cc3n2)cc1OC	none
COC(CNC(=O)c1ccc2c(c1)N=C(C)c1cc(Cl)ccc1S2)OC	TEAD-YAP block 37.7
CCNc1nc(NCC)n2c(SCC(=O)c3ccc(OC)c(OC)c3)nnc2n1	MITF inh 69
COc1ccc(C(=O)NC(=S)Nc2cccc(NC(=O)c3ccco3)c2)cc1	TEAD-YAP block 33
C=CCN1C(=O)C[n+]2ccccc2C1C(=O)Nc1c(C)cccc1C (configuration not stated)	none
Clc1ccccc1/C=C/c1nc(-c2ccccn2)no1	TEAD-YAP block 85
CCC(=O)Oc1ccc(/C=c2\sc3nc4ccccc4n3c2=O)cc1OC	none
O=C(/C=C\Nc1cccc(F)c1)c1ccc2c(c1)OCO2	TEAD-YAP block 55.1
COc1ccccc1-c1csc(NC(=O)/C=C/c2ccccc2)n1	none
Cc1ncn(-c2ccc(Nc3nccc(-c4ccc(C#N)c(N5CCN(C)CC5)c4)n3)cc2)n1	TEAD-YAP block 51
CN1C=C/C(=C/c2cccc[n+]2C)c2ccccc21	none
O=C(O)c1cccc(COc2ccc(I)cc2)c1	TEAD-YAP block 65.4
Cc1ccccc1-n1c(SCC(=O)Nc2ccc(C(F)(F)F)cc2)nc2[nH]ncc2c1=O	TEAD-YAP block 37
O=C1CC(c2ccc(OCc3ccccc3)cc2)c2ccc3ccccc3c2N1 (configuration not stated)	none
COC(=O)C1=C(C)NC2=C(C(=O)CC(c3cccs3)C2)C1c1ccsc1 (configuration not stated)	TEAD-YAP block 32.9
CC(=O)Nc1ccccc1N(C)S(=O)(=O)c1ccc(C)cc1	TEAD-YAP block 51
COc1ccc(CNc2ccnc3c(-c4cncnc4)cnn23)cc1	TEAD-YAP block 44
COc1ccc2c(c1)CC(c1nc3ccc(-c4ccncc4)cc3c(=O)[nH]1)CO2 (configuration not stated)	none
CCOc1ccccc1CN1CCN(Cc2ccc(OC)c(C)c2)CC1CCO (configuration not stated)	none
CCN(CC)C(=O)C1=CC(c2ccc(OC)cc2)=NS(=O)(=O)N1C	none
